Data reported in PubChem BioAssay (NCI).
This is part of a sample that, as a whole, favours compounds with a hit. Of some 83,000 tested, about 20% had one in any assay.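 Compound tested at a single concentration for 48 hours in 96-well plates; a percent growth value below 10 was scored as active.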 Calls of active or inactive are those of the source.

system: SK-MEL-2 melanoma; experiment: NCI-60 one-dose screen, 48 h (100 = growth as untreated, 0 = no growth, -100 = all killed); conditions: 10 µM unless noted

| Structure (SMILES) | growth |
| --- | --- |
| NS(=O)(=O)c1ccc(Nc2nc(N/N=C/c3ccc(F)cc3)nc(Nc3ccccc3)n2)cc1 | -9.45% (active) |
| COc1ccc(-c2cc(-c3ccc(Cl)cc3)nc3nc(N)nn23)cc1 | 103% (inactive) |
| COc1ccc(Cn2cc3c(c2-c2cc(OC)c(OC)c(OC)c2)CCCc2cnoc2-3)cc1 | 54.9% (inactive) |
| CN(c1ccc(F)cc1)S(=O)(=O)c1ccc(-c2cnc(C3CC3)o2)cc1 | 77.6% (inactive) |
| COC[C@]12CC[C@@H](C)[C@H](C)[C@H]1C1=CC[C@@H]3[C@@]4(C)CCCNC(C)(C)[C@@H]4CC[C@@]3(C)[C@]1(C)CC2 | 58.5% (inactive) |
| C=C(C)[C@@H]1CC[C@]2(C(=O)ON)CC[C@]3(C)[C@H](CC[C@@H]4[C@@]5(C)C/C(=C/c6ccc(Br)cc6)C(=O)C(C)(C)[C@@H]5CC[C@]43C)[C@@H]12 | 88.8% (inactive) |
| CN(c1ccc(Br)cc1)S(=O)(=O)c1ccc(-c2cnc(C3CC3)o2)cc1 | 69.5% (inactive) |
| CCCCCCNC(=O)Oc1ccc(/C(=C(\C)c2ccc(Cl)cc2)c2ccc(OCCN(C)C)cc2)cc1 | 98% (inactive) |
| C=C(C)[C@@H]1CC[C@]2(COS(C)(=O)=O)CC[C@]3(C)[C@H](CC[C@@H]4[C@@]5(C)CCCNC(C)(C)[C@@H]5CC[C@]43C)[C@@H]12 | 94.7% (inactive) |
| O=C(NNc1nc2cc(F)ccc2n2cncc12)c1cnccn1 | 36% (inactive) |
| CN1CCN(c2ccc3c(C(N)=O)c(NC(=O)c4ccc(C(C)(C)C)cc4)sc3c2)CC1 | 97.4% (inactive) |
| NC(=O)C(=Cc1ccc(Cl)cc1)C(N)=O | 87.3% (inactive) |
| CCN1C(=O)N(CC)C2SC(N/N=C/C=C/c3ccccc3OC)=NC21 (centres undefined) | 51.5% (inactive) |
| CC(=O)C1=NN(c2ccc(Cl)cc2)C(=O)CN1C | 102% (inactive) |
| CCOC(=O)c1c(NCC(=O)Nc2ccc(Br)cc2)sc2c1CCCC2 | 68.7% (inactive) |
| CN1CCN(c2ccc3c(c2)nc(NNC(=O)c2ccncn2)c2cccn23)CC1 | 31.5% (inactive) |
| CCOc1c(C#N)c(Nc2ccc(S(N)(=O)=O)cc2)c(C#N)c2nnc(C)n12 | 101% (inactive) |

| Structure (SMILES) | growth |
| --- | --- |
| O=c1[nH]c(CNc2ccc(NCc3c(-c4ccccc4)no[n+]3[O-])cc2)nc2c1cnn2-c1ccccc1 | 77.2% (inactive) |
| C#CCOc1ccc(C(Nc2ccc(Cl)cc2)c2nnnn2C2CCCCC2)cc1 (centres undefined) | 91.4% (inactive) |
| COc1cc(/C=N/Nc2ccnc3cc(Cl)ccc23)cc(OC)c1O | 119% (inactive) |
| COc1cc(C(=O)C[n+]2ccc3ccccc3c2)cc(OC)c1OC | 102% (inactive) |
| Cc1ccc(NC(=O)c2ccc(CN3CCN(C)CC3)c(I)c2)cc1Oc1ccc(-c2[nH]nc3ncnc(N)c23)cc1 | 86.4% (inactive) |
| COc1ccc(Cn2cc3c(c2-c2ccccc2)CCCc2cnoc2-3)cc1 | 80.2% (inactive) |
| N#Cc1c(NC(=O)c2ccc(F)c(Cl)c2)sc2c1CCC(=O)C2 | 18.3% (inactive) |
| c1ccc(-c2c(-c3ccccc3)[n+](Cc3ccc4ccccc4c3)c(-c3ccccc3)n2Cc2ccc3ccccc3c2)cc1 | -67.7% (active) |
| CCOC(=O)C1=C(C)N=C2Sc3ccccc3N2C1c1ccccc1 (centres undefined) | 89.7% (inactive) |
| CCn1c2ccc(/C=N/NS(=O)(=O)CCN(C)C)cc2c2cc(/C=N/NS(=O)(=O)CCN(C)C)ccc21 | 105% (inactive) |
| Cn1cc2c(c1)-c1c(sc3nc(-c4ccc(NC(=O)Nc5cc(C(C)(C)C)on5)cc4)cn13)CC2 | 65.5% (inactive) |
| CCOC(=O)c1c(NC(=O)c2ccc(C(C)(C)C)cc2)sc2cc(OCCN3CCCCC3)ccc12 | 98.6% (inactive) |
| COc1ccccc1/C=C/C=N/NC1=NC2C(S1)N(C)C(=O)N2c1ccccc1 (centres undefined) | 67.6% (inactive) |
| CC1(C)CC[C@]2(C(=O)O)CC[C@]3(C)C(=CCC4[C@@]5(C)C[C@@H](O)[C@@H]6OC(c7cccc([N+](=O)[O-])c7)OC[C@@]6(C)C5CC[C@]43C)C2C1 (some centres undefined) | 88.5% (inactive) |
| CN(C)c1ncc(/C=C2\SC(=S)N(Cc3ccccc3Cl)C2=O)s1 | 86% (inactive) |
| O=C(/C=C1\C=CN(CCCCO)c2ccccc21)n1ccc2ccccc21 | 101% (inactive) |
| C#C[C@]1(O)CC[C@H]2[C@@H]3CC=C4c5sc(Nc6nc(C)cc(OC)n6)nc5CC[C@]4(C)[C@H]3CC[C@@]21C | 58.2% (inactive) |
